# According to PubChem BioAssay (NCI):
# The panel holds about 83,000 compounds, 20% with a hit somewhere; the sample as a whole holds those more often.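 Percent growth is the endpoint: 0 to 100 indicates growth inhibition (40 means 60% inhibition), 0 means no net growth, and negative values indicate cell death.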 Values without a mark were called inactive. The source made the active and inactive calls. Rule for the calls: active = growth percent below 10; inactive = the rest.
# System: HL-60(TB) leukemia
# Experiment: NCI-60 one-dose screen, 48 h (100 = growth as untreated, 0 = no growth, -100 = all killed)
# Conditions: 10 µM unless noted
row,Structure (SMILES),growth
1,CCn1c(SCC(=O)Nc2cccc(C(=O)/C=C/c3cc(OC)c(OC)c(OC)c3)c2)nc2ccccc2c1=O,48%
2,COc1cc(-c2nc(SCc3ccc(C)cc3)[nH]c(=O)c2C#N)ccc1OCc1ccccc1,137%
3,COc1ccc(COc2ccc(/C=C3\C(=O)Nc4ccccc43)cc2OC)cc1,115%
4,O=C(CN1CCN(c2cc(=O)n(-c3ccccc3)c3ccccc23)CC1)Nc1cccc(C(F)(F)F)c1,28.6%
5,Cc1ccc(NC(=O)c2cccc(CN3CCN(C)CC3)c2)cc1Oc1ccc(-c2[nH]nc3ncnc(N)c23)cc1,46.8%
6,COc1ccc(-c2ccc3c4c(cccc24)C(=O)N(N2C(=O)c4cccc5cccc(c45)C2=O)C3=O)cc1,103%
7,COc1ccc(/C=N/Nc2nc(Nc3ccccc3)nc(Nc3ccc(S(N)(=O)=O)cc3)n2)cc1,83.8%
8,C=C(C)[C@@H]1CC[C@]2(C(=O)NCCCN(CCC#N)CCC#N)CC[C@]3(C)[C@H](CC[C@@H]4[C@@]5(C)CCC(=O)C(C)(C)[C@@H]5CC[C@]43C)[C@@H]12,96.3%
9,N#Cc1c(-c2cccs2)cc(-c2cnccn2)nc1SCC(=O)N/N=C/c1ccncc1,118%
10,CNC(=O)c1c(NC(=O)c2ccc(F)cc2F)sc2c1CCC(=O)C2,-12.6% (active)
11,COc1ccc([C@@H]2C(=O)N(c3cc(OC)c(OC)c(OC)c3)[C@H]2c2ccc(OC)c(O)c2)cc1,2.64% (active)
12,CNC(=O)c1c(NC(=O)c2cccc(C(F)(F)F)c2F)sc2c1CCC(=O)C2,4.41% (active)
13,COc1ccc(/C=N/N=C(/c2ccccc2)c2ccc3nc(-c4ccc(Cl)cc4)[nH]c3c2)cc1,67.2%
14,O=C(CN1CCN(c2cc(=O)[nH]c3ccc(F)cc23)CC1)N(c1ccccc1)c1ccccc1,106%
15,O=C(N/N=C/c1ccco1)c1[nH]c2ccc(Br)cc2c1-c1ccccc1,-28.4% (active)
16,O=C(NCCn1ccnc1)c1ccc(-c2nc3ccc4[nH]ncc4c3c3c2CCCC3)cc1,76.9%
17,Cc1csc(/N=C(N)/N=C(\N)c2cccs2)n1,111%
18,N#CC1=C2NCCCNc3oc(nc3C#N)Cc3ccccc3CC(=N1)O2,62.9%

row,Structure (SMILES),growth
1,O=c1[nH]c2cc(Cl)ccc2n1C1CCN(c2ccc3nnc(Cl)n3n2)CC1,93.1%
2,COc1ccc(NC2=C(Cl)C(=O)C(C)=C(C)C2=O)cc1OC,88.4%
3,N#Cc1c(NC(=O)c2ccccc2C(F)(F)F)sc2c1CCC(=O)C2,3.87% (active)
4,C#C[C@]1(O)CC[C@H]2[C@@H]3CC=C4c5sc(Nc6cc(C)cc(C)c6)nc5CC[C@]4(C)[C@H]3CC[C@@]21C,-2.89% (active)
5,Cn1cc(-c2nn3cc(-c4ccncc4)nc3s2)c2cc(Br)ccc21,17.3%
6,O=C(Nc1cc(Cl)cc(Cl)c1)Nc1ccc2oc(=O)ccc2c1,0.984% (active)
7,COc1cc(-c2nn(C(C)(C)C)cc2-c2ccnc(NCCCNS(=O)(=O)c3ccc(F)cc3)n2)ccc1Cl,101%
8,CCc1nn2c(C)cc(C)nc2c1Cc1ccc(/C=C/CN2CCN(CCOCCOCCN3CCN(C/C=C/c4ccc(Cc5c(CC)nn6c(C)cc(C)nc56)cc4)CC3)CC2)cc1,-51.4% (active)
9,Cc1ccc(NC(=O)c2cc(/C=C/C(=O)NO)cc(C(F)(F)F)c2)cc1Nc1nccc(-c2cccnc2)n1,0.414% (active)
10,CCOC(=O)C1=NNC(c2ccc(Cl)cc2)C1C(=O)N1C(=S)NC(=O)C1CC(C)C (stereo not given),106%
11,CCNC(=O)N1CCc2cc(OC)c(OCCc3ccc(OC)cc3)cc2C1c1ccc(OC)cc1C (stereo not given),23.9%
12,COc1ccccc1-n1cc(C#N)c(N)c1C(=O)c1ccc(Br)cc1,35.8%
13,O=c1nc(Nc2ccc([N+](=O)[O-])cc2O)sc2ccccc12,-13.3% (active)
14,CCCc1[nH]c(-c2cc(N)ccc2Cl)c2c1C(=O)CCCC2,92.4%
15,COc1ccccc1N1CCN(C2=NN=C(c3cccc(Cl)c3)c3ccccc3C2)CC1,-55.5% (active)
16,COc1ccc(C2CC(c3ccc(Nc4nc(NCCO)nc(Nc5ccc(Cl)cc5)n4)cc3)=Nc3c(N)nc(N)nc3N2)cc1 (stereo not given),36.6%
17,COc1cc(-c2nnc(SCc3ccc(O)c4ncccc34)n2-c2ccccc2)cc(OC)c1OC,-17.8% (active)
